Test results published in PubChem BioAssay (NCATS).
Records with an inconclusive call do not appear. The source made the active and inactive calls. Calls follow the shape of the dose curve; as a rule, active = well fitted curve in the direction sought with a large enough effect; inconclusive = small, poorly fitted or top-dose-only effect, or another doubt; inactive = no such curve, though single readings can be large; an effect the other way counts as inactive or inconclusive.

Key:
TAB165 = assay: qHTS profiling for inhibitors of Plasmodium falciparum proliferation (AID 504749);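 also: 0% = DMSO vehicle and full inhibition = artemisinin control; nearly all actives have a fitted effect of over 60% in size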; conditions: P. falciparum in erythrocytes, SYBR Green DNA, 72 h; series mostly up to 28.7 µM
Summary of the method: (§1)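 Readout was DNA-dye fluorescence from lysed cultures, ex 485/em 535 nm. Parasitized red cells had grown 72 h with compound; data scaled between 0.29 uM artemisinin and DMSO wells and corrected using vehicle-only plates.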

W2 = assay: as above; conditions: P. falciparum in erythrocytes, SYBR Green DNA, 72 h; series mostly up to 28.7 µM
Summary of the method: as §1

CRL-7250 = normal cell line; assay: Cytotoxic Profiling of Annotated Libraries Using Quantitative High-Throughput Screening (AID 1296008); conditions: Five cell lines viability, CellTiter-Glo ATP luminescence, 48-72 h; max response: active compounds read low; also: nearly all actives have a fitted effect of over 60% in size; as to max response: % is scaled to controls: 0 for no effect and ±100 for the full control effect
Summary of the method: (§2)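 Cells exposed to compounds for 48 or 72 hr at 37 degrees Celsius. Viability read as ATP-coupled luminescence with CellTiter-Glo after 10 min at room temperature.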

HEK293 = assay: as above; conditions: Five cell lines viability, CellTiter-Glo ATP luminescence, 48-72 h; max response: active compounds read low
Summary of the method: as §2

HaCat [1] = assay: as above; conditions: Five cell lines viability, CellTiter-Glo ATP luminescence, 48-72 h; max response: active compounds read low
Summary of the method: as §2

KB-3-1 = assay: as above; conditions: Five cell lines viability, CellTiter-Glo ATP luminescence, 48-72 h; max response: active compounds read low
Summary of the method: as §2

NIH3T3 [2] = assay: as above; conditions: Five cell lines viability, CellTiter-Glo ATP luminescence, 48-72 h; max response: active compounds read low
Summary of the method: as §2

HACAT [3] = assay: qHTS assay to identify novel small-molecules to repurpose for Merkel cell carcinoma treatment (AID 1296009); conditions: MCC and control cell lines, CellTiter-Glo viability, 72 h; at 44.8 µM (top of the series) unless noted; also: nearly all actives have a fitted effect of over 60% in size
Summary of the method: (§3)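 Cells were incubated with compound for 72 hr at 37 degree celsius before CellTiter-Glo addition. Luminescence was normalized with no-cell wells as full cytotoxicity and DMSO as baseline.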

HEK293T = assay: as above; conditions: MCC and control cell lines, CellTiter-Glo viability, 72 h; at 44.8 µM (top of the series) unless noted
Summary of the method: as §3

MCC-13 = assay: as above; conditions: MCC and control cell lines, CellTiter-Glo viability, 72 h; series mostly up to 46 µM
Summary of the method: as §3

MCC-26 = assay: as above; conditions: MCC and control cell lines, CellTiter-Glo viability, 72 h; series mostly up to 46 µM
Summary of the method: as §3

MKL-1 = assay: as above; conditions: MCC and control cell lines, CellTiter-Glo viability, 72 h; series mostly up to 46 µM
Summary of the method: as §3

MKL-2 = assay: as above; conditions: MCC and control cell lines, CellTiter-Glo viability, 72 h; series mostly up to 46 µM
Summary of the method: as §3

NIH3T3 [4] = assay: as above; conditions: MCC and control cell lines, CellTiter-Glo viability, 72 h; at 44.8 µM (top of the series) unless noted
Summary of the method: as §3

UISO = assay: as above; conditions: MCC and control cell lines, CellTiter-Glo viability, 72 h; series mostly up to 46 µM
Summary of the method: as §3

WaGa = assay: as above; conditions: MCC and control cell lines, CellTiter-Glo viability, 72 h; series mostly up to 46 µM
Summary of the method: as §3

C33A = assay: Primary qHTS to identify gynecologic anti-cancer compounds using libraries of approved drugs and bioactive compounds (AID 1345084); conditions: Gynecologic cancer cell panel viability, ATPlite luminescence, 48 h; series mostly up to 57.5 µM; also: % is scaled to controls: 0 for no effect and ±100 for the full control effect; nearly all actives have a fitted effect of over 55% in size
Summary of the method: (§4)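 Luminescence from the ATPlite ATP-monitoring reagent indicates viable cell number; lower signal means cytotoxicity. Cells received compound 16 h after seeding and were exposed for 48 h across five concentrations.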

CASKI = assay: as above; conditions: Gynecologic cancer cell panel viability, ATPlite luminescence, 48 h; series mostly up to 57.5 µM
Summary of the method: as §4

Es-2 = assay: as above; conditions: Gynecologic cancer cell panel viability, ATPlite luminescence, 48 h; series mostly up to 57.5 µM
Summary of the method: as §4

CAOV3 = assay: as above; conditions: Gynecologic cancer cell panel viability, ATPlite luminescence, 48 h; series mostly up to 57.5 µM
Summary of the method: as §4

NC(CSCC(=O)O)C(=O)O (configuration not stated)
inactive: Potency (TAB165) | Potency (W2) | outcome (CRL-7250) | outcome (HEK293) | outcome (HaCat [1]) | max response (KB-3-1) -5.75% | outcome (NIH3T3 [2]) | outcome (HACAT [3]) | outcome (HEK293T) | Potency (MCC-13) | Potency (MCC-26) | Potency (MKL-1) | Potency (MKL-2) | outcome (NIH3T3 [4]) | Potency (UISO) | Potency (WaGa) | Potency (C33A) | Potency (CASKI) | Potency (Es-2)

N[C@H](C(=O)O)c1ccc(O)cc1
inactive: max response (CRL-7250) 3.21% | outcome (HEK293) | outcome (HaCat [1]) | max response (KB-3-1) 2.74% | max response (NIH3T3 [2]) -1.62% | outcome (HACAT [3]) inactive [at 17.4 µM] | outcome (HEK293T) inactive [at 17.4 µM] | Potency (MCC-13) | Potency (MCC-26) | Potency (MKL-1) | Potency (MKL-2) | Potency (UISO) | Potency (WaGa) | Potency (C33A) | Potency (CAOV3) | Potency (CASKI) | Potency (Es-2)

NCCNCCNCCN
inactive: Potency (TAB165) | Potency (W2) | max response (CRL-7250) 1.87% | outcome (HEK293) | outcome (HaCat [1]) | max response (KB-3-1) -5.28% | max response (NIH3T3 [2]) -1.13% | outcome (HACAT [3]) | outcome (HEK293T) | Potency (MCC-13) | Potency (MCC-26) | Potency (MKL-1) | Potency (MKL-2) | Potency (UISO) | Potency (WaGa) | Potency (C33A) | Potency (CAOV3) | Potency (CASKI) | Potency (Es-2)

O=S(=O)(O)c1cc(I)c(O)c2ncccc12
inactive: Potency (TAB165) | Potency (W2) | max response (CRL-7250) 1.34% | outcome (HEK293) | outcome (HaCat [1]) | max response (KB-3-1) -3.56% | max response (NIH3T3 [2]) -0.492% | outcome (HACAT [3]) | outcome (HEK293T) | Potency (MCC-13) | Potency (MCC-26) | Potency (MKL-1) | Potency (MKL-2) | Potency (UISO) | Potency (WaGa) | Potency (C33A) | Potency (CAOV3) | Potency (CASKI) | Potency (Es-2)

CN(C)CCCO[C@@H]1[C@H]2OC(C)(C)O[C@H]2O[C@@H]1C(O)CO (some centres not stated)
inactive: max response (CRL-7250) -6.03% | outcome (HEK293) | outcome (HaCat [1]) | max response (KB-3-1) 3.47% | max response (NIH3T3 [2]) -0.499% | outcome (HACAT [3]) | outcome (HEK293T) | Potency (MCC-13) | Potency (MCC-26) | Potency (MKL-1) | Potency (MKL-2) | Potency (UISO) | Potency (WaGa) | Potency (C33A) | Potency (CASKI) | Potency (Es-2)

O=C1NS(=O)(=O)c2ccccc21
inactive: Potency (TAB165) | Potency (W2) | max response (CRL-7250) -9.05% | outcome (HEK293) | outcome (HaCat [1]) | max response (KB-3-1) 20.6% | max response (NIH3T3 [2]) -6% | outcome (HACAT [3]) | outcome (HEK293T) | Potency (MCC-13) | Potency (MKL-1) | Potency (MKL-2) | Potency (UISO) | Potency (WaGa) | Potency (C33A) | Potency (CAOV3) | Potency (CASKI) | Potency (Es-2)

O=C1O[C@H](CO)[C@@H](O)[C@H](O)[C@H]1O
inactive: outcome (CRL-7250) | outcome (HEK293) | outcome (HaCat [1]) | max response (KB-3-1) 25.2% | max response (NIH3T3 [2]) -2.57% | outcome (HACAT [3]) | outcome (HEK293T) | Potency (MCC-13) | Potency (MCC-26) | Potency (MKL-1) | Potency (MKL-2) | Potency (UISO) | Potency (WaGa) | Potency (C33A) | Potency (CAOV3) | Potency (CASKI) | Potency (Es-2)

CC1(C)CO[C@@H](CC(=O)O)CN1
inactive: Potency (TAB165) | Potency (W2) | outcome (CRL-7250) | outcome (HEK293) | outcome (HaCat [1]) | max response (KB-3-1) 9.26% | max response (NIH3T3 [2]) -2.92% | outcome (HACAT [3]) | outcome (HEK293T) | Potency (MCC-13) | Potency (MCC-26) | Potency (MKL-1) | Potency (MKL-2) | Potency (UISO) | Potency (WaGa) | Potency (C33A) | Potency (CAOV3) | Potency (CASKI) | Potency (Es-2)

O=C(O)c1ccccn1
inactive: Potency (TAB165) | Potency (W2) | max response (CRL-7250) -6.73% | outcome (HEK293) | outcome (HaCat [1]) | max response (KB-3-1) -2.2% | outcome (NIH3T3 [2]) | outcome (HACAT [3]) | outcome (HEK293T) | Potency (MCC-13) | Potency (MCC-26) | Potency (MKL-1) | Potency (MKL-2) | outcome (NIH3T3 [4]) | Potency (UISO) | Potency (WaGa) | Potency (C33A) | Potency (CASKI) | Potency (Es-2)

COc1cc(C)c(Cc2cnc(N)nc2N)cc1OC
inactive: Potency (TAB165) | max response (CRL-7250) 0.178% | outcome (HEK293) | outcome (HaCat [1]) | max response (KB-3-1) 7.84% | max response (NIH3T3 [2]) 0.338% | outcome (HACAT [3]) | outcome (HEK293T) | Potency (MCC-13) | Potency (MCC-26) | Potency (MKL-1) | Potency (MKL-2) | Potency (UISO) | Potency (WaGa) | Potency (C33A) | Potency (CAOV3) | Potency (CASKI) | Potency (Es-2)

CC1=C(C/C=C(\C)CCC[C@H](C)CCC[C@H](C)CCCC(C)C)C(=O)c2ccccc2C1=O
inactive: max response (CRL-7250) 1.2% | outcome (HEK293) | outcome (HaCat [1]) | max response (KB-3-1) -12.7% | max response (NIH3T3 [2]) 1.11% | outcome (HACAT [3]) | outcome (HEK293T) | Potency (MCC-13) | Potency (MCC-26) | Potency (MKL-1) | Potency (MKL-2) | Potency (UISO) | Potency (WaGa) | Potency (C33A) | Potency (CAOV3) | Potency (CASKI) | Potency (Es-2)

CCCCCCCCCCCCCCCCCCOCC(O)CO (configuration not stated)
inactive: Potency (TAB165) | Potency (W2) | outcome (CRL-7250) | outcome (HEK293) | outcome (HaCat [1]) | max response (KB-3-1) 4.03% | max response (NIH3T3 [2]) 4.13% | outcome (HACAT [3]) | outcome (HEK293T) | Potency (MCC-13) | Potency (MCC-26) | Potency (MKL-1) | Potency (MKL-2) | Potency (UISO) | Potency (WaGa) | Potency (C33A) | Potency (CAOV3) | Potency (CASKI) | Potency (Es-2)
